Sampled rows, rich in hits. Any-hit rate of the full collection: about 3%.
PPC-1+TRAIL kill: compounds killing PPC-1 cancer cells with TRAIL present, primary screen, TRAIL potentiator project, ATPLite luminescence, uHTS; cell killing (% activity), % at 4 µM or 5 µM; AID 1443, 2008; PPC-1 cells + TRAIL, ATPLite viability luminescence; 0.41% of 220,000 active;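 active = cell killing above 50% in the first pass at 4 µM, then a duplicate retest at 5 µM averaging 50% or more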
TRAIL sens C8: viability loss with TRAIL in NB7+C8 cells, primary screen, TRAIL sensitizer project, cell-based, ATPlite luminescence; inhibition (viability loss, TRAIL sensitization), % at 10 µM; AID 624354, 2012; 1% of 360,000 active;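 active = compounds causing at least 50% loss of cell viability in the single-dose screen, relative to plate controls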
SENP8 block-1: SENP8 protease inhibitors, primary screen, biochemical, luminescence. AID 2540, 2010. 1.2% of 330,000 active. inhibition, % at 10 µM. Sentrin-specific protease 8 (Homo sapiens), Q96LD8. purified SENP8, Z-RLRGG-aminoluciferin cleavage; in the data active = inhibition above about 50%
SENP6 block: SENP6 protease inhibitors, primary screen, biochemical, luminescence, uHTS | Sentrin-specific protease 6 (Homo sapiens), Q9GZR1 | Recombinant SENP6 catalytic domain, aminoluciferin luminescence | inhibition, % at 10 µM | 1.8% of 330,000 active | AID 2599, 2010;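 active = inhibition above about 50% at the single tested dose, limit read from the data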
SENP7 block: SENP7 protease inhibitors, primary screen, biochemical, luminescence, uHTS | Sentrin-specific protease 7 (Homo sapiens), Q9BQF6 | recombinant SENP7, Z-RLRGG-aminoluciferin luminescence, 40 min | 1.5% of 330,000 active | inhibition, % at 5 µM;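 active = inhibition above about 50% at the single test dose, limit read from the data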
Target sequence (Q9BQF6 706-1050 limits assumed): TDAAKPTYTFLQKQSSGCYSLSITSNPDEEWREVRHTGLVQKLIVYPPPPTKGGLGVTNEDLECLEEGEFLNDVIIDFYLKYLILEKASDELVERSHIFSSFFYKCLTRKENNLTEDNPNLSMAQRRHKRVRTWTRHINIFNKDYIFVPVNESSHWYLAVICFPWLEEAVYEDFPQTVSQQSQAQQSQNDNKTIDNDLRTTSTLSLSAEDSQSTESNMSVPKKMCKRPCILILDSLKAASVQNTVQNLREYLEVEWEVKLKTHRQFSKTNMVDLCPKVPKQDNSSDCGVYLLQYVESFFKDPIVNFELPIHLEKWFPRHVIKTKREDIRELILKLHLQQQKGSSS
SENP8 block-2: human SENP8 protease inhibitors, primary screen, biochemical, fluorescence, Nedd8 protein substrate, uHTS; Sentrin-specific protease 8 (Homo sapiens), Q96LD8; recombinant SENP8; inhibition, % at 20 µM; 0.64% of 360,000 active; in the data active = inhibition mostly above about 40%, no sharp cut-off; inactive = mostly below about 27%
SENP8 confirm: SENP8 protease inhibitors, retest, confirmation, biochemical, luminescence, single concentration. shares compounds with SENP7 block. Recombinant SENP8, Z-RLRGG-aminoluciferin luminescence, 60 min. inhibition, % at 12.5 µM. 40% of 6,200 active. AID 488912, 2010;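 active = mean inhibition across replicates above about 50%, limit read from the data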
SENP6 confirm: SENP6 protease inhibitors, confirmation, biochemical, luminescence, single concentration | 58% of 6,200 active | inhibition, % at 12.5 µM | shares compounds with SENP7 block | recombinant SENP6, Z-RLRGG-aminoluciferin luminescence
SENP7 confirm: SENP7 protease inhibitors, retest, confirmation, biochemical, luminescence, single concentration | shares compounds with SENP7 block | recombinant SENP7, Z-RLRGG-aminoluciferin luminescence, 40 min | inhibition, % at 12.5 µM | 69% of 6,200 active | AID 488917, 2010
Casp3 SENP sel: caspase-3 protease inhibitors, confirmation, selectivity assay for SENP inhibitor project, biochemical, single concentration; AID 488918, 2010; inhibition, % at 12.5 µM; 60% of 6,200 active; shares compounds with SENP7 block; purified caspase-3, Z-DEVD-aminoluciferin luminescence, 60 min;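 active = mean inhibition above about 50%, limit read from the data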
Target sequence (P42574 28-227 limits assumed): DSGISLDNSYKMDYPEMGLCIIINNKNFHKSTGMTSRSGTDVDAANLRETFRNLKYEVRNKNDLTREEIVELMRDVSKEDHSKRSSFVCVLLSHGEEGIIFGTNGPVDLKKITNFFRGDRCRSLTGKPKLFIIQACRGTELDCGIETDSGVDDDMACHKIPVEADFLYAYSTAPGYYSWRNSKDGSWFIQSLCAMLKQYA
Luc interf: interferes with luciferase luminescence in SENP counter-screen. shares compounds with SENP7 block. Pre-incubated SENP8/Z-RLRGG-aminoluciferin, luciferase luminescence interference. inhibition, % at 12.5 µM. 39% of 6,200 active. AID 488919;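 active = mean inhibition above about 50% when retested at one dose, limit read from the data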
Of the large screens only hits and unclear results are named; the others gave an inactive call (follow-up assays come after a bar, where shown).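 The calls were made as follows, unless noted: active = mean inhibition above about 50% in the one-dose retest (limit read from the data); inactive = the rest.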

COc1ccc(-c2ccc3c(N)c(C(=O)c4cccc(OC)c4)sc3n2)cc1	none
O=[N+]([O-])c1ccccc1S(=O)(=O)Nc1cccnc1	none (no result: PPC-1+TRAIL kill)
Cc1ccc(Nc2cc(=O)oc3ccccc23)c(C)c1	none
COc1ccc(N2CCN(C(=O)CN3C(=O)NC4(CCCCCC4)C3=O)CC2)cc1	none (no result: PPC-1+TRAIL kill)
O=C1Nc2ccccc2N(O)N1c1cc(-c2cccc(Cl)c2)no1	SENP8 block-1 57.5, SENP7 block 60.4 | SENP8 confirm 83.3 | SENP6 confirm 80.3 | SENP7 confirm 93.1 | Casp3 SENP sel 88.3 | Luc interf 80.8
O=C(O)c1ccc(CNC(=O)C2CCN(S(=O)(=O)c3cccs3)CC2)cc1	none (no result: PPC-1+TRAIL kill, SENP8 block-1, SENP6 block, SENP7 block)
CC1=NN(c2ccccc2)C(=O)C1/C=C1/NC(=S)NC1=O (stereo not given)	none
O=C(Nc1ccc(Cl)cn1)c1cccc(F)c1	SENP8 block-1 73, SENP6 block 91, SENP7 block 89 | SENP8 confirm 83 | SENP6 confirm 85 | SENP7 confirm 97 | Casp3 SENP sel 92 | Luc interf 81
CCOc1ccccc1NC(=O)Nc1cccc(NC(C)=O)c1	none
O=C(Nc1ccc2c(c1)OCO2)c1noc2c1CCCC2	SENP8 block-1 78.2, SENP6 block 87.5, SENP7 block 81.2 (no result: PPC-1+TRAIL kill) | SENP8 confirm 85.4 | SENP6 confirm 86.1 | SENP7 confirm 98.5 | Casp3 SENP sel 90.6 | Luc interf inactive
O=C(O)c1cccc(-c2nc3ccccc3[nH]2)c1	SENP8 block-1 94.4, SENP6 block 93.9, SENP7 block 99.4 | SENP8 confirm 95.9 | SENP6 confirm 96.8 | SENP7 confirm 100.5 | Casp3 SENP sel 89.1 | Luc interf 95.7
O=C(Nc1ccc2c(c1)OCO2)c1ccccc1	SENP6 block 62, SENP7 block 55 (no result: PPC-1+TRAIL kill) | SENP8 confirm inactive | SENP6 confirm inactive | SENP7 confirm 81 | Casp3 SENP sel 81 | Luc interf 61
Cc1ccc(C2CC(c3ccco3)n3ncnc3N2)cc1 (stereo not given)	none
COc1ccc(CN2CC(C(=O)NCCCN3CCCCC3)CC2=O)cc1 (stereo not given)	none (no result: PPC-1+TRAIL kill)
Brc1cccc(-c2nnc(-c3ccccc3)o2)c1	SENP8 block-1 70, SENP6 block 87, SENP7 block 79 | SENP8 confirm inactive | SENP6 confirm 71 | SENP7 confirm 93 | Casp3 SENP sel 59 | Luc interf inactive
NC(=O)c1ccccc1NC(=O)c1ccc2ccccc2c1	TRAIL sens C8 59, SENP8 block-1 79, SENP6 block 96, SENP7 block 90 (no result: PPC-1+TRAIL kill) | SENP8 confirm 51 | SENP6 confirm 82 | SENP7 confirm 98 | Casp3 SENP sel 81 | Luc interf 59
O=C(NCc1ccccc1)c1c(F)c(F)c(F)c(F)c1F	SENP8 block-1 52 | SENP8 confirm inactive | SENP6 confirm inactive | SENP7 confirm inactive | Casp3 SENP sel inactive | Luc interf inactive
C=CCC[C@@H](CCCCC)OC(=O)/C=C/[C@H](O)[C@@H](O)C[C@@H](O)CC=C	none (no result: PPC-1+TRAIL kill, SENP8 block-1, SENP6 block, SENP7 block)
O=C(COc1ccccc1)OCC(=O)c1ccc(O)cc1O	none (no result: PPC-1+TRAIL kill)
O=C(OCc1ccc(Cl)c(Cl)c1)c1ccccn1	SENP8 block-1 51, SENP6 block 80, SENP7 block 69 | SENP8 confirm 71 | SENP6 confirm 69 | SENP7 confirm 90 | Casp3 SENP sel 71 | Luc interf 73
COc1ccc2c(c1)oc(=O)c1cc(OC)ccc12	SENP6 block 65.3, SENP7 block 79.6 | SENP8 confirm inactive | SENP6 confirm inactive | SENP7 confirm 62.7 | Casp3 SENP sel 65.1 | Luc interf inactive
O=C(CSc1nnc(-c2cccnc2)n1Cc1ccco1)NCc1ccc2c(c1)OCO2	SENP7 block 59 | SENP8 confirm inactive | SENP6 confirm inactive | SENP7 confirm inactive | Casp3 SENP sel inactive | Luc interf inactive
Cc1ccc(S(=O)(=O)N(C)C)cc1NC(=O)C(C)OC(=O)C1CCC1 (stereo not given)	none (no result: PPC-1+TRAIL kill)
CCN(Cc1ccccc1)c1ccc(N=Nc2nn(C)c(C)c2[N+](=O)[O-])cc1	none
CCOC(=O)C1=C(COC(=O)c2cc(S(=O)(=O)N3CCOCC3)ccc2F)NC(=O)NC1C (stereo not given)	none (no result: PPC-1+TRAIL kill, SENP8 block-1, SENP6 block, SENP7 block)
O=C(O)c1cccc(N/N=C/c2cccs2)c1	SENP8 block-1 96.8, SENP6 block 99.7, SENP7 block 99.9 | SENP8 confirm 99.6 | SENP6 confirm 100.3 | SENP7 confirm 103.8 | Casp3 SENP sel 97.6 | Luc interf 99.1
O=C(Nc1ccccc1C(=O)NC1CC1)c1ccccc1F	none (no result: PPC-1+TRAIL kill)
CN(C)c1ccc(N=Nc2cccc3ccoc23)cc1	SENP8 block-1 84, SENP6 block 86, SENP7 block 90 | SENP8 confirm 77 | SENP6 confirm 77 | SENP7 confirm 94 | Casp3 SENP sel inactive | Luc interf inactive
Cc1ccsc1/C=C1\CCC(C2CCCC2)C1=O (stereo not given)	SENP8 block-1 85, SENP6 block 97, SENP7 block 83 | SENP8 confirm 76 | SENP6 confirm 81 | SENP7 confirm 92 | Casp3 SENP sel 80 | Luc interf 70
COc1ccccc1/C=C/C(=O)OCC(=O)Nc1ccc2c(c1)OCCO2	none (no result: PPC-1+TRAIL kill)
C/C(=N\NC(=O)c1cc2c(s1)CCC(C)C2)c1ccc[nH]1 (stereo not given)	SENP7 block 70 (no result: PPC-1+TRAIL kill) | SENP8 confirm inactive | SENP6 confirm inactive | SENP7 confirm 81 | Casp3 SENP sel 59 | Luc interf inactive
COc1ccccc1C(=O)Nc1nnc(-c2ccc(F)cc2)s1	none (no result: PPC-1+TRAIL kill)

Screening results as filed in PubChem.
